# Bioassay records (PubChem)
# ELG1 DNA repair: qHTS screen for small molecules that inhibit ELG1-dependent DNA repair in human embryonic kidney (HEK293T) cells expressing luciferase-tagged ELG1 | HEK293T ELG1-luciferase reporter, luminescence, 16 h; DNA damage induced by 5-fluorouridine | Potency, µM (series often up to 46.1 µM), most hits filed as inhibitors | 330,000 tested, 2.3% active | AID 504467, 2011; also: nearly all actives have a fitted effect of over 55% in size
#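 DMSO vehicle served as the neutral condition. Each well held 2,000 cells given 5-fluorouridine plus compound; after 16 hr at 37 °C/5% CO2, ONE-Glo was added and luciferase measured 30 min later.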
# ALOX12 inh: Primary qHTS assay for inhibitors of human arachidonate 12S-lipoxygenase (ALOX12): Round 2; purified 12hLO, xylenol orange hydroperoxide absorbance; 580,000 tested, 1.1% active; AID 1671190, 2021; Potency, µM (series often up to 108 µM), usual class: inhibitors
#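 Hydroperoxide product was detected by ferrous iron/xylenol orange as the 573 to 405 nm absorbance ratio. Arachidonic acid at 40 uM (final) was turned over for 30 min at room temperature by 150 nM human 12hLO, pH 7.0 Hepes buffer, after 15 min compound preincubation.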
# DT40 TDP1 CPT: qHTS for Inhibitors of human tyrosyl-DNA phosphodiesterase 1 (TDP1): qHTS in cells in presence of CPT | chicken DT40 Tdp1-/-;hTDP1 cells + 20 nM CPT, ATP luminescence, 48 h | Potency, µM (titrated, usually from 46.2 µM), actives largely listed as inhibitors | 420,000 tested, 12% active; also: nearly all actives have a fitted effect of over 55% in size
#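 Chicken DT40 Tdp1-/- cells stably complemented with human TDP1 were seeded at 400 cells/well in medium containing 20 nM camptothecin, exposed to pin-transferred compounds, and grown at 37 °C for at least 48 hr. Viability was read as ATP luminescence.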
# RORg inh: qHTS for inhibitors of ROR gamma transcriptional activity; Nuclear receptor ROR-gamma (Mus musculus), P51450; Drosophila S2 Gal4-RORgamma UAS-luciferase reporter, 20 h; Potency, µM (titrated, usually from 53.6 µM), most hits filed as inhibitors; 310,000 tested, 5.4% active; also: nearly all actives have a fitted effect of over 60% in size
# Target sequence (P51450 whole entry, looked up, the tested form may be a part): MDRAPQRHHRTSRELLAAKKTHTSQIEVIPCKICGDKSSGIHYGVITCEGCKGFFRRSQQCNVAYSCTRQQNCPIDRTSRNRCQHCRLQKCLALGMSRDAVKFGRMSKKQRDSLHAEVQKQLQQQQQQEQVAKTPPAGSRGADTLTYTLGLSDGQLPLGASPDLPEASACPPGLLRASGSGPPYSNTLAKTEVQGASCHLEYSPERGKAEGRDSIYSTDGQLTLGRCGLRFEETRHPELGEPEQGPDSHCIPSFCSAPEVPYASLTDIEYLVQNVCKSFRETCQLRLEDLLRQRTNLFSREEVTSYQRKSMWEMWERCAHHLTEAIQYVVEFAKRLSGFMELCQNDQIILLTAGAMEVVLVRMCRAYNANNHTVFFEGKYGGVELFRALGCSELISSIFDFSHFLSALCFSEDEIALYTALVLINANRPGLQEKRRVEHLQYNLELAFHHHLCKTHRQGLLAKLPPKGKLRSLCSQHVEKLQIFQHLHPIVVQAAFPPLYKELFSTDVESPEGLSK
#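 Schneider cells (Drosophila), stable Gal4 DBD–ROR gamma + UAS-luc; 1 hr cmpd preincubation; Cu2+ induction 700 uM final; 20 hr ambient; luminescence.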
# DT40 TDP1 no CPT: qHTS for Inhibitors of human tyrosyl-DNA phosphodiesterase 1 (TDP1): qHTS in cells in absence of CPT | DT40 Tdp1-/- hTDP1 cells, no CPT, ATP luminescence, 48 h | Potency, µM (highest dose often 46.2 µM), actives largely listed as inhibitors | 420,000 tested, 15% active | AID 686978, 2013; also: nearly all actives have a fitted effect of over 55% in size
#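 Growth of hTDP1-complemented DT40 Tdp1-knockout cells is measured by ATP luminescence after at least 48 hr compound exposure at 37 °C, with DMSO substituting for the 20 nM CPT used in the parallel screen.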
# Gal4-VP16 FLuc: VP16 counterscreen qHTS for inhibitors of ROR gamma transcriptional activity | 310,000 tested, 3.5% active | Drosophila S2 Gal4-VP16 UAS-luciferase, luminescence, 20 h | Potency, µM (top dose mostly 53.6 µM), usual class: inhibitors;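 also: Gal4-VP16 expression switched on by copper sulfate through the metallothionein promoter; nearly all actives have a fitted effect of over 50% in size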
# Hits are given with their value; – = inactive; ? = inconclusive; · = no result shown; [ ] = dose if it differs, or a comment. Compounds with a hit are over-represented: about 15% of the library has one in this group of screens. Calls follow the shape of the dose curve; as a rule, active = well fitted curve in the direction sought with a large enough effect; inconclusive = small, poorly fitted or top-dose-only effect, or another doubt; inactive = no such curve, though single readings can be large; an effect the other way counts as inactive or inconclusive.
SMILES,ELG1 DNA repair,ALOX12 inh,DT40 TDP1 CPT,RORg inh,DT40 TDP1 no CPT,Gal4-VP16 FLuc
COc1ccc(N(Cc2cc3ccc(C)cc3[nH]c2=O)C(=O)c2ccco2)cc1,–,–,23µM,–,21µM,–
COc1cccc2c1nc(C)c1cc(C)oc12,?,–,–,–,?,–
O=C(CCC1CCCN(Cc2cccc(Cl)c2)C1)NCc1ccccc1F (configuration not stated),–,–,21µM,–,?,–
CCOC(=O)CNC(=S)n1ncnc1N,–,–,16.4µM,?,?,–
CCCCCCc1cc2cc(C(=O)Nc3ccccc3OC)c(=O)oc2cc1O,–,–,16µM,–[10 µM],16µM,–
CN1C(=O)C(CC(=O)N2CCCCC2)=C2CCCCC21 (configuration not stated),·,–,·,·,·,·
COc1cc2c(cc1OC)CN(C(=O)CCCOc1ccc(Cl)cc1Cl)CC2,?,–,16µM,–,18µM,–
O=C(c1ccccc1)c1ccc2nc(-c3ccc(NC(=O)c4ccccc4Br)cc3)[nH]c2c1,?,–,?,–,?,–
CCN(CC)c1ccc(/C=N/NC(=O)c2nnn(-c3nonc3N)c2C(C)C)c(O)c1,–,–,5.8µM,3.5µM,3.3µM,5µM
CCOc1ccc2c(n1)CCN(C(=O)Cc1c(C)noc1C)C2,·,–,·,·,·,·
Cc1cnc(CCNC(=O)NC(C)(C)C)n1Cc1ccccc1,·,–,·,·,·,·
Cc1cc(NC(=O)CCCn2nc(C)c([N+](=O)[O-])c2C)no1,–,–,–,–,–,–
CCCCNc1c(-c2ccc(SC(C)CC)cc2)nc2ccc(Cl)cn12 (configuration not stated),·,?,?,·,29.1µM,·
COc1cccc(CNC(=O)Cc2ccc(-n3c(=O)[nH]c4ccccc4c3=O)cc2)c1,–,–,4.6µM,–,3.3µM,–
O=C(N/N=C/c1ccc(-c2ccc([N+](=O)[O-])cc2)o1)C(O)c1ccccc1 (configuration not stated),?,–,?,–,?,?
CCN1CCN(C(=O)c2ccc3c(c2)N(Cc2ccc(C)cc2)CCS3)CC1,–,–,21µM,–,23µM,–
COc1cccc(C(=O)Nc2ccccc2NC(=O)c2cccc(OC)c2)c1,?,–,–,–[1.91 µM],?,–
Cn1c(=O)c2c(nc(Cc3ccccc3)n2C)n(C)c1=O,–,–,–,–,–,–
CCC(C(=O)NCCC1=CCCCC1)c1ccccc1 (configuration not stated),–,–,?,–,15µM,–
CCNC(=O)NC(=O)COC(=O)c1cc(-c2ccco2)nc2ccccc12,·,6.3µM,·,·,·,·
CC1COCC(C)N1C1=C(Cl)C(=O)c2ccccc2C1=O (configuration not stated),·,?,0.65µM,·,1.5µM,·
COc1ccc(CCNC(=O)c2cc(Sc3cccc(Cl)c3)nc3ccccc23)cc1OC,·,–,8.2µM,·,7.31µM,·
COc1ccc(C2CC(c3ccccc3)=NN2S(=O)(=O)c2ccccc2)c(OC)c1 (configuration not stated),–,–,?,–,21µM,–
CC(C)C[C@@H](COCc1ccc([N+](=O)[O-])cc1)N1CCN(C(=O)c2ccc(C(F)(F)F)cc2)CCC1=O,·,?,?,·,16.4µM,·
O=C(c1ccc(Br)cc1)c1sc(N2CCOCC2)nc1-c1ccccc1,?,–,?,–,21µM,–
SMILES,ELG1 DNA repair,ALOX12 inh,DT40 TDP1 CPT,RORg inh,DT40 TDP1 no CPT,Gal4-VP16 FLuc
CO[C@H]1[C@H](NC(=O)c2sccc2Cl)c2ccccc2C12CCNCC2,·,–,·,·,·,·
S=c1[nH]nc([C@@H]2C[C@H]2c2ccccc2)n1-c1ccccc1,–,?,–,2.8µM,–,4µM
Cc1cccc(-c2noc(-c3ccc(N4CCCC4)c([N+](=O)[O-])c3)n2)c1,·,–,–,·,?,·
Cc1ccc(CC(=O)Nc2c(C(=O)N3CCN(c4ccccc4)CC3)oc3ccccc23)cc1,·,–,23.1µM,·,?,·
Clc1ccc(/C=N/Nc2nnc(Cl)c3ccccc23)cc1,?,–,?,?,?,–
O=C(CCC1CCCCC1)NCCN1C2=NC[C@@H](Cc3ccccc3)N2C[C@H]1Cc1ccc(O)cc1,–,–,16µM,10µM,16µM,8.9µM
CCc1ccccc1NC(=O)c1nn(Cc2ccccc2)c(=O)c2ccccc12,·,–,·,·,·,·
COc1ccc(C(=O)N(Cc2ccc(N(C)C)cc2)Cc2ccco2)cc1Cl,·,–,16µM,·,15µM,·
Cc1ccc(C)c(S(=O)(=O)c2nnn3c2nc(NCc2ccc(F)cc2)c2sccc23)c1,·,–,·,·,·,·
O=C1NC(C(=O)N2CCOCC2)CN1Cc1ccccc1 (configuration not stated),·,–,·,·,·,·
CC(Cl)=CCn1c(NCCc2ccccc2)nc2c1c(=O)n(C)c(=O)n2C,·,–,1.5µM,·,1.5µM,·
C=C(C)CN(CC)C(=O)c1ccsc1,·,–,·,·,·,·
COc1ccc(C(=O)Nc2scc(-c3ccc(Cl)cc3Cl)c2C(N)=O)cc1,?,–,?,–,15µM,–
COc1ccc(-c2nnc(SCc3nc4ccccc4o3)o2)c(OC)c1,·,–,·,·,·,·
CCOc1ccccc1CNCc1c(C(=O)O)c(C)n(Cc2ccc(Cl)cc2)c1C,·,–,?,·,?,·
CCOc1ccc(N2Cc3ccccc3C2)cc1,?,–,–,–,?,–
COCc1c(C(=O)NCCOc2ccc(Cl)cc2)oc2ccccc12,–,–,25.9µM,·,23.1µM,·
c1ccc(Nc2nc(-c3ccncc3)cs2)cc1,?,–,–,?,?,–
Cc1ccc(OCC(=O)Nc2ccc3c(c2)CCC3)c(C(=O)c2cc(C#N)c(=O)n(C3CC3)c2)c1,·,–,·,·,·,·
COc1ccc(C)cc1NC(=O)CNC(c1ccccc1)c1ccccc1,–,–,?,–,?,–
CC(C)OC(=O)C(C(=O)C(F)(F)F)c1cc(NS(=O)(=O)c2ccc3ccccc3c2)c2ccccc2c1O (configuration not stated),?,·,23.1µM,–,20.6µM,?
CN1C(=O)C(CC(N)=O)=C2CCCCC21 (configuration not stated),·,–,·,·,·,·
CCC1=C(C(=O)OC)C(c2cccc(C)c2)N2C(CC(=O)Nc3ccc(OC)cc3)=CSC2=N1 (configuration not stated),·,–,·,·,·,·
Cc1[nH]c2c(C)cccc2c1CCNC(=O)c1ccc2c(c1[N+](=O)[O-])C(=O)c1ccccc1C2=O,?,–,16µM,6.3µM,8.2µM,?
